# Assay outcomes from PubChem BioAssay.
# In the library only some 10% were active in any assay of this set; here they are far more common.
# GPT2 inh = GPT2 alanine aminotransferase inhibition | 0.25% of 100,000 active | Q8TD30 | Potency, µM (highest dose often 57.7 µM), inactives show top-dose activity change, negative = inhibition, usual class: inhibitors | Recombinant GPT2, coupled pyruvate oxidase/HRP Amplex Red fluorescence; further: on the % scale 0 is the no-effect control and ±100 the full control effect; nearly all actives have a fitted effect of over 60% in size
# Target sequence (Q8TD30 whole entry, looked up): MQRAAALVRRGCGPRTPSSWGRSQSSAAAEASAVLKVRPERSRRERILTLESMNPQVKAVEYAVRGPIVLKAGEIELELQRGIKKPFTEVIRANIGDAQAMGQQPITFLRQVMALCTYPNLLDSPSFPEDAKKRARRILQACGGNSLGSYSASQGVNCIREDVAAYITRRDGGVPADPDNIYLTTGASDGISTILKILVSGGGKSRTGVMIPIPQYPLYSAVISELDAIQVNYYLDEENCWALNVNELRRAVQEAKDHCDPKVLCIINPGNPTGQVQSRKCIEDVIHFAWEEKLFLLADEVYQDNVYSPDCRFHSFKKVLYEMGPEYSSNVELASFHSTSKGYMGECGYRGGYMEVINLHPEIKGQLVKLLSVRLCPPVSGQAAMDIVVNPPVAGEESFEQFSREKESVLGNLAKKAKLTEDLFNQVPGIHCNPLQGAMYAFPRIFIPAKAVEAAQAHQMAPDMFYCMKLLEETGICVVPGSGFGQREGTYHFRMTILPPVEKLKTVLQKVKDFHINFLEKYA
#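 Recombinant GPT2 (10ng/uL) with 250uM a-KG and 2mM L-alanine, 30 min at room temperature, in HEPES pH 7.5 buffer. Pyruvate detected by pyruvate oxidase/HRP/Amplex Red fluorescence after 30 min in the dark; AOA (50uM) as positive control.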
# HEK293 tox = cytotoxic compounds in HEK 293 cells | HEK 293 viability, ATP luminescence (CellTiter-Glo), 48-72 h | Potency, µM (doses to about 115 µM), inactives show at the top dose activity change, negative = cytotoxicity, actives largely listed as inhibitors | 6.6% of 94,000 active; further: on the % scale 0 is the no-effect control and ±100 the full control effect; nearly all actives have a fitted effect of over 60% in size
#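 HEK 293 cells at 250 cells/well were exposed to compounds by pintool transfer for 48 or 72 hr at 37 degree Celsius, 5% CO2. Viability was read as ATP-coupled luminescence with CellTiter-Glo after 10 min at room temperature.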
# FLuc inh = inhibitors of firefly (Photinus pyralis) luciferase; P08659; purified P. pyralis luciferase, luminescence, biochemical; Potency, µM (doses to about 115 µM), hits mostly inhibitors; 2.5% of 76,000 active; AID 1347043; further: on the % scale 0 is the no-effect control and ±100 the full control effect; nearly all actives have a fitted effect of over 65% in size
#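 Purified P. pyralis luciferase (10nM final) in 50mM Tris acetate pH 7.5, 10mM Mg acetate, 0.01% Tween-20, 0.05% BSA with 10uM D-luciferin and 10uM ATP. Compounds titrated qHTS. Luminescence imaged on CCD.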
# NPR1 antag = blocks ANP-stimulated signaling of human Npr1 receptor. P16066. HEK293 hNpr1 GloSensor cGMP, ANP-stimulated luminescence. Potency, µM (series often up to 46.3 µM), for the others: at the highest dose activity change, negative = inhibition, actives largely listed as inhibitors. 1.6% of 76,000 active; calls by dose curve; further: on the % scale 0 is the no-effect control and ±100 the full control effect; nearly all actives have a fitted effect of over 60% in size
#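 Compound pre-incubated 30 min at room temperature on GloSensor-loaded HEK293 cells stably carrying hNpr1 and the pGS-40F cGMP biosensor. Stimulation uses hNppA at 0.1 nM final; luminescence is taken at baseline and 20 min post-agonist.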
# 3T3 cytotox = NIH 3T3 cell cytotoxicity. NIH 3T3 viability, CellTiter-Glo ATP luminescence, 48-72 h. Potency, µM (titrated, usually from 96.7 µM), for inactives: at the highest dose activity change, negative = cytotoxicity, actives largely listed as inhibitors. 4.3% of 94,000 active. AID 1345082; further: on the % scale 0 is the no-effect control and ±100 the full control effect; nearly all actives have a fitted effect of over 55% in size
#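 Mouse fibroblast NIH 3T3 cells, 400 per well, received compound via pintool and were incubated for 48 or 72 hr prior to CellTiter-Glo ATP luminescence measurement.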
# Npr1 antag conf = hNpr1 antagonism, confirmation assay. HEK293 hNpr1 cGMP GloSensor luminescence, ANP-stimulated. shares compounds with NPR1 antag. AID 1347044. Potency, µM (titrated, usually from 57.6 µM), for the others: at the top dose activity change, negative = inhibition, hits mostly inhibitors. 76% of 1,400 active; calls by dose curve; further: nearly all actives have a fitted effect of over 70% in size
# Npr2 selectivity = selectivity test of Npr1 antagonists against human Npr2; shares compounds with NPR1 antag; HEK293 hNpr2 GloSensor cGMP luminescence, CNP-stimulated; Potency, µM (top dose mostly 57.6 µM), for inactives: at the highest dose activity change, negative = inhibition, usual class: inhibitors; 67% of 1,400 active; AID 1347046; calls by dose curve; further: nearly all actives have a fitted effect of over 70% in size
# FLuc counter = FLuc enzyme inhibition, Npr1 counter-screen | shares compounds with NPR1 antag | purified FLuc enzyme, luminescence, Km substrate | Potency, µM (doses to about 57.6 µM), for the others: top-dose activity change, negative = inhibition, hits mostly inhibitors | 0.7% of 1,400 active | AID 1347047; further: 0% is about no effect
# GloSensor ctrl = control cell line activity, Npr1 antagonist counter-screen; shares compounds with NPR1 antag; HEK293 GloSensor cGMP, SNP-stimulated, luminescence; Potency, µM (doses to about 57.6 µM), for inactives: at the top dose activity change, negative = inhibition, actives largely listed as inhibitors; 69% of 1,400 active; calls by dose curve; further: on the % scale 0 is the no-effect control and ±100 the full control effect; nearly all actives have a fitted effect of over 70% in size
# * = called active by the depositor; i = inactive; ? = inconclusive; . = no result given; [ ] = dose if it differs, or a comment. Unless noted, the call rests on the fitted dose curve; in most records, active means well fitted curve in the direction sought with a large enough effect; inconclusive means small, poorly fitted or top-dose-only effect, or another doubt; inactive means no such curve, though single readings can be large; an effect the other way counts as inactive or inconclusive. Potency means the concentration at half of the fitted maximal effect.
SMILES,GPT2 inh,HEK293 tox,FLuc inh,NPR1 antag,3T3 cytotox,Npr1 antag conf,Npr2 selectivity,FLuc counter,GloSensor ctrl
O=C(NCCN1CCOCC1)c1cn2cc(-c3ccccc3)sc2n1,i,-13.4%,.,.,-29.4%,.,.,.,.
COc1cccc(CNC(=O)c2ccc3nnc(-c4ccc(Cl)cc4)n3c2)c1,2.7%,?,.,.,?,.,.,.,.
O=C(c1ccncc1)N1CCCN(c2ccnc3ccnn23)CC1,0.7%[88.5 µM],-19.7%[172 µM],.,.,-30.4%[138 µM],.,.,.,.
CCOc1cc(=O)n2c(c1C(=O)Nc1ccccc1Cl)CCCC2,i,?,i,-7.2%,?,.,.,.,.
Cc1cccc(NC(=O)N2CCc3c(C(=O)N(C)Cc4ccco4)cccc32)c1,-10.4%,?,?,-19.0%,?,.,.,.,.
CN(C)C(=O)c1cc2c(s1)CCC(C(=O)N1CCN(c3cccc(Cl)c3)CC1)C2 (stereo unspecified),i,?,i,?,?,21.7µM*,19.3µM*,2.3%,15.3µM*
CC(=O)N1CCC(Cc2ccc(C(=O)NC3CCN(Cc4ccccc4)CC3)cc2)CC1,5.0%,?,i,11.2µM*,?,24.3µM*,?,1.0%,24.3µM*
CCOc1ccccc1NC(=O)N1CCC2(CC1)CC2c1noc(C)n1 (stereo unspecified),?,-9.6%,.,.,-26.9%,.,.,.,.
O=C(Nc1ccc(F)cc1)c1ccc2c(c1)OCCN(c1ccccc1)C2,?,56.2µM*,i,31.6µM*,?,39.6µM*,39.6µM*,-13.9%[86.2 µM],39.6µM*
CC(C)(C)NC(=O)C[C@@H]1CCNC[C@@H]1Cc1cc(-c2ccc(F)cc2)on1,?,?,i,-7.6%[70.6 µM],?,.,.,.,.
O=C(N[C@H]1CO[C@H]2[C@@H]1OC[C@@H]2Nc1nccc(C2CCCC2)n1)c1ccccc1,3.3%[88.5 µM],63.1µM*,i,28.2µM*,-46.0%[174 µM],35.3µM*,35.3µM*,-7.0%[86.2 µM],39.6µM*
O=C(Cc1ccccc1Cl)N1CCC(Cc2nc(-c3ccc(F)cc3)no2)CC1,3.2%,?,i,15.8µM*,?,12.2µM*,15.3µM*,3.6%,10.9µM*
COc1ccc(CCNC(=O)c2cn3cc(-c4cccc(C(F)(F)F)c4)sc3n2)cc1,1.8%,?,.,.,?,.,.,.,.
CCCn1cc(C(=O)NC(C)c2cnn(-c3cccc(F)c3)c2C)c(C)n1 (stereo unspecified),-3.6%,?,i,2.82µM*,-31.0%,4.32µM*,6.11µM*,4.1%,3.06µM*
CC1(C)[C@H](Cc2cc(CCO)on2)C[C@@H]1NCc1cccnc1,i,-10.7%[172 µM],i,-1.4%[70.6 µM],-27.5%[174 µM],.,.,.,.
COc1ccc2cc(C3CN(Cc4nc(C(N)=O)no4)CCO3)ccc2c1 (stereo unspecified),-10.7%,-3.4%,i,3.0%,-26.5%,.,.,.,.
O=C(Cc1ccc(F)cc1)N1CCN(c2cc(-c3ccc(Cl)cc3)[nH]n2)CC1,i,39.8µM*,i,?,?,?,?,0.9%,?
COc1ccc(-c2ccc3c(n2)CN(Cc2ccccc2C)C(=O)CO3)cc1OC,-10.3%[88.5 µM],?,i,-13.2%[70.6 µM],?,.,.,.,.
